The values below come from PubChem BioAssay (Tox21).

Assay [1] is described as follows: A CellTox Green Cytotoxicity Assay to monitor cytotoxicity in HepG2 cells - 8 hour (AID 1224890). Note: nearly all actives have a fitted effect of over 45% in size. Note: potency is the fitted concentration of half-maximal effect. In outline:
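Fluorescent DNA-binding dye, 600 HepG2 cells/well, 5 h preincubation then compound in DMSO; same plates read at 0–40 h, 37 C.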

The nature of assay [2]: qHTS assay to identify small molecule antagonists of the androgen receptor (AR) signaling pathway using the MDA cell line in the presence of 0.5 nM R1881 - cell viability counter screen (AID 1259242). Note: nearly all actives have a fitted effect of over 45% in size. In a few lines:
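Human breast carcinoma MDA-kb2 cells, cultured without CO2, receive compounds alongside 0.5 nM (final) R1881 agonist. After 16 hr at 37C, viability is taken as live-cell protease signal.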
For orientation: qHTS replaces the single test concentration by a dilution series.

Assay [3] can be described thus: qHTS assay to identify small molecule HDAC inhibitors (AID 1259364). Note: potency is the fitted concentration of half-maximal effect.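 Note: wild-type HCT-116 cells with endogenous class I/II HDAC activity; nearly all actives have a fitted effect of over 45% in size.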 In outline: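 After a 2 hr compound incubation (37C, 5% CO2), HCT-116 cells seeded at 1,500/well the day before received HDAC-Glo reagent; signal read as luminescence after 30 min at room temperature.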
Assay [4] is described as follows: qHTS assay to identify small molecule HDAC inhibitors - cell viability counter screen (AID 1259365). Note: series mostly up to about 92 µM; nearly all actives have a fitted effect of over 50% in size. In outline: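 Wild-type HCT-116 cells, 1,500/well, cultured overnight, then compound-treated 2 h at 37 C. Viability measured as ATP luminescence with CellTiter-Glo after 30 min at room temperature.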
Assay [5] in a line: qHTS assay to identify small molecule agonists of the sonic hedgehog signaling (Shh) pathway - cell viability counter screen (AID 1259366). Note: nearly all actives have a fitted effect of over 50% in size. Note: potency is the fitted concentration of half-maximal effect. In a few lines: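 NIH/3T3-derived Gli1-Luc reporter cells, 2,000 per well, received compound after 4 h and were treated about 23 h at 37C. Viability measured in the same wells by CellTiter-Fluor fluorescence after 1 h.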
Assay [6] is described as follows: qHTS assay to identify small molecule antagonists of the sonic hedgehog signaling (Shh) pathway - cell viability counter screen (AID 1259367). Note: nearly all actives have a fitted effect of over 55% in size. Note: potency is the fitted concentration of half-maximal effect. In a few lines:
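Conditioned medium drove Shh signaling in 3T3 Gli1-Luc cells exposed to compounds at 37C and 5% CO2. Viability was determined from CellTiter-Fluor fluorescence, with reagent incubated 1 hr after 23 hr of treatment.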

Assay [7] in a line: qHTS assay to identify small molecule agonists of the sonic hedgehog signaling (Shh) pathway (AID 1259368; calls by dose curve;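 note: NIH/3T3-derived 3T3Gli1-Luc cells carrying a stable Gli1-driven firefly luciferase reporter; series mostly up to about 92 µM; nearly all actives have a fitted effect of over 15% in size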). In outline:
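Stable NIH/3T3 Gli1-Luc reporter clone; 24 hr cpd exposure after a 4 hr settling period; luminescence endpoint.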

Assay [8] in a line: qHTS assay to identify small molecule antagonists of the sonic hedgehog signaling (Shh) pathway (AID 1259369; calls by dose curve; note: nearly all actives have a fitted effect of over 45% in size; note: potency is the fitted concentration of half-maximal effect). In outline:
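Gli1 transcriptional reporter (firefly Luc) in NIH/3T3 background, conditioned-medium activated. 24hr exposure, luminescence endpoint.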

Assay [9] in a line: qHTS assay to identify small molecule antagonists of the estrogen receptor beta (ER-beta) signaling pathway - cell viability counter screen (AID 1259382). Note: series mostly up to about 92 µM; nearly all actives have a fitted effect of over 55% in size. In outline: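 HEK293T ER-beta-UAS-bla, 2% charcoal-stripped FBS; compounds + 1nM E2 16 hr 37C; CellTiter-Glo luminescence, 30 min RT.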
For assay [10], the target named is Estrogen receptor (Homo sapiens) (UniProt P03372). Put plainly: qHTS assay to identify small molecule agonists of the estrogen receptor alpha (ER-alpha) signaling pathway in the presence of an antagonist (AID 1259383; calls by dose curve; note: top concentration of the series differs between compounds; nearly all actives have a fitted effect of over 15% in size). In a few lines: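 ER-alpha agonism measured under antagonist challenge: 10.0nM ICI-182,780 (final) plus compound, 15 concentrations, 22hr, VM7Luc4E2 ERE-luciferase cells. Read by luminescence.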

Assay [11] in a line: qHTS assay to identify small molecule agonists or antagonists of the thyroid stimulating hormone receptor (TSHR) signaling pathway - wild type cell line counter screen (AID 1259384; calls by dose curve). In outline:
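Wild-type HEK293 cells were plated 18 h at 37 C/5% CO2, pin-dosed with compound plus Ro20-1724 medium, held 30 min at room temperature, then given cAMP-d2 and anti-cAMP-cryptate; fluorescence was read after 1 h. Fifteen concentrations, triplicate.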

The nature of assay [12]: qHTS assay to identify small molecule antagonists of the estrogen receptor alpha (ER-alpha) signaling pathway using the BG1 cell line in the presence of 0.1 nM 17-beta-estradiol - cell viability counter screen (AID 1259241). Note: nearly all actives have a fitted effect of over 40% in size. In outline: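 VM7Luc4E2 cells (endogenous full-length ER-alpha, 4xERE-luciferase), cultured 5 days in charcoal-stripped serum, exposed to compounds with 0.1 nM 17beta-estradiol (final) for 22 hr at 37C. Viability read in same wells as live-cell protease fluorescence after 30 min.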

Assay [13] has as its target Estrogen receptor beta (Homo sapiens) (UniProt Q92731). Put plainly: qHTS assay to identify small molecule agonists of the estrogen receptor beta (ER-beta) signaling pathway (AID 1259377; active = well fitted activation curve with a large enough effect in the signal ratio in the repeat runs, not every such curve was filed as active; the % refers to the signal ratio). In outline:
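ER-beta-UAS-bla HEK293T cells in medium with 2% charcoal-stripped FBS were exposed to compounds for 16 h at 37C. Beta-lactamase reporter activity was read as fluorescence after 2 h with LiveBLAzer B/G FRET substrate at room temperature.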

For assay [14] the target is unchanged. The assay can be described thus: qHTS assay to identify small molecule antagonists of the estrogen receptor beta (ER-beta) signaling pathway (AID 1259378; active = well fitted inhibition curve with a large enough effect in the signal ratio in the repeat runs, not every such curve was filed as active; the % refers to the signal ratio). In a few lines: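 ER-beta-UAS-bla HEK293T (GripTite) cells in 2% charcoal-stripped FBS medium were preincubated 6 hr at 37C, dosed with compound, then stimulated with 1 nM E2 (final) for 16 hr; beta-lactamase reporter read by B/G FRET fluorescence after 2 hr substrate loading.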

A short description of assay [15]: qHTS assay to identify small molecule agonists of the androgen receptor (AR) signaling pathway in the presence of an antagonist - cell viability counter screen (AID 1259379).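 Note: MDA-kb2 human breast cancer cells carrying an MMTV luciferase reporter; series mostly up to about 92 µM; nearly all actives have a fitted effect of over 25% in size.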 In outline:
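Counter screen for cell viability run in parallel with the AR agonist-mode luciferase assay. MDA-kb2 cells were co-treated with nilutamide (3.0uM final) and compounds, then incubated 16 hr at 37C, and CellTiter-Fluor fluorescence was measured.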

Assay [16] in a line: qHTS assay to identify small molecule agonists of the estrogen receptor beta (ER-beta) signaling pathway - cell viability counter screen (AID 1259380). Note: nearly all actives have a fitted effect of over 30% in size. Note: potency is the fitted concentration of half-maximal effect. In outline: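 In this qHTS counter screen, HEK293T cells carrying an ER-beta/UAS beta-lactamase reporter, grown in 2% charcoal-stripped FBS, received compound for 16 hr; ATP-based CellTiter-Glo luminescence was then read after 30 min at room temperature.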

The nature of assay [17]: qHTS assay to identify small molecule phospholipidosis (PLD) inducers (AID 1259344; active = well fitted curve in the direction sought with a large enough effect; an effect the other way counts as inactive or inconclusive). In outline: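 After 4 h attachment on collagen I, HepG2 cells were dosed with compound alongside LipidTOX Red, kept 24 h at 37 C, fixed, and imaged for lamellar phospholipid pits.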
In assay [18] the target is Androgen receptor (Homo sapiens) (UniProt P10275). The assay can be described thus: qHTS assay to identify small molecule antagonists of the androgen receptor (AR) signaling pathway using the MDA cell line in the presence of 0.5 nM R1881 (AID 1259243). Note: potency is the fitted concentration of half-maximal effect; nearly all actives have a fitted effect of over 50% in size. In a few lines:
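Cells: MDA-kb2 (MMTV-luc). Stimulus: 0.5 nM R1881. Time: 16 hr, 37C, no CO2. Detection: ONE-Glo luminescence after 30 min at RT.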

For assay [19] the target is unchanged. The assay can be described thus: qHTS assay to identify small molecule agonists of the androgen receptor (AR) signaling pathway in the presence of an antagonist (AID 1259381; calls by dose curve; note: nearly all actives have a fitted effect of over 15% in size). In outline: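 AR antagonist background: nilutamide 3.0uM final. Cell line: MDA-kb2, MMTV-driven luciferase, responsive to both AR and GR. Exposure 16hr, 37C, no CO2; ONE-Glo luminescence.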

Structures are written as SMILES. Unmarked numbers belong to inactive results. Inconclusive results are not listed. Activity calls are given as the source filed them. Unless noted, calls come from the whole dose curve; as a rule, active = well fitted curve in the direction sought with a large enough effect in the repeat runs; inconclusive = weak or mixed curves; inactive = no such curve, though single readings can be large; an effect the other way counts as inactive or inconclusive.

Chain of Estrogen receptor beta (Homo sapiens) (Q92731 whole entry, looked up): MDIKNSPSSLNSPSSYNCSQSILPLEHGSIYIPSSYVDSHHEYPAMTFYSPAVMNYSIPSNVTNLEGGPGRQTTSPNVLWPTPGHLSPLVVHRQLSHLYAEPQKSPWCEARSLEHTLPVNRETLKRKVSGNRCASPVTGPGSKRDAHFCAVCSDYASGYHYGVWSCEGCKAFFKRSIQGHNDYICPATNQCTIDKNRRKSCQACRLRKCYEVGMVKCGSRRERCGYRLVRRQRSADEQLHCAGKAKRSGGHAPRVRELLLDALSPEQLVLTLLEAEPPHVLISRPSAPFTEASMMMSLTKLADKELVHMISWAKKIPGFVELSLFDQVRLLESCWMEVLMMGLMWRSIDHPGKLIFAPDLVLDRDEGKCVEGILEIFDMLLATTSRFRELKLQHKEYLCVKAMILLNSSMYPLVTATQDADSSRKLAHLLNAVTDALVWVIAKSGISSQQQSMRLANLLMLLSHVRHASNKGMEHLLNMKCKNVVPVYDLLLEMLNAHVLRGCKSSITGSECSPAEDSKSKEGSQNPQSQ
Chain of Estrogen receptor (Homo sapiens) (P03372 whole entry, looked up): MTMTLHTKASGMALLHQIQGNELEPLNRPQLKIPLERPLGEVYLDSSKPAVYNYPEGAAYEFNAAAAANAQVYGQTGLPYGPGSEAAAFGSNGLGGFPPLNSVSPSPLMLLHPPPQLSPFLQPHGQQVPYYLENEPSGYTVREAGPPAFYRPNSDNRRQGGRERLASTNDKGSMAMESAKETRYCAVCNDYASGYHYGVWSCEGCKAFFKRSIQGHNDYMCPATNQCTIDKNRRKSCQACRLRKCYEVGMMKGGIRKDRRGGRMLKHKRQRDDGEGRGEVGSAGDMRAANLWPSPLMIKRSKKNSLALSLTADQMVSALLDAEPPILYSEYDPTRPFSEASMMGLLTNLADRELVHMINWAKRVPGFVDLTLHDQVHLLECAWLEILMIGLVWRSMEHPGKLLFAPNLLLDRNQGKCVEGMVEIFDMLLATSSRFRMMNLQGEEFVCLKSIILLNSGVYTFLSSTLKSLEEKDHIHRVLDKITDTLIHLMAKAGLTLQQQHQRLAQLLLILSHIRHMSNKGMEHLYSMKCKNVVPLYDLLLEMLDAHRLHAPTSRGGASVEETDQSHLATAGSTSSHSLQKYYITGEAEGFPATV
Chain of Androgen receptor (Homo sapiens) (P10275 whole entry, looked up): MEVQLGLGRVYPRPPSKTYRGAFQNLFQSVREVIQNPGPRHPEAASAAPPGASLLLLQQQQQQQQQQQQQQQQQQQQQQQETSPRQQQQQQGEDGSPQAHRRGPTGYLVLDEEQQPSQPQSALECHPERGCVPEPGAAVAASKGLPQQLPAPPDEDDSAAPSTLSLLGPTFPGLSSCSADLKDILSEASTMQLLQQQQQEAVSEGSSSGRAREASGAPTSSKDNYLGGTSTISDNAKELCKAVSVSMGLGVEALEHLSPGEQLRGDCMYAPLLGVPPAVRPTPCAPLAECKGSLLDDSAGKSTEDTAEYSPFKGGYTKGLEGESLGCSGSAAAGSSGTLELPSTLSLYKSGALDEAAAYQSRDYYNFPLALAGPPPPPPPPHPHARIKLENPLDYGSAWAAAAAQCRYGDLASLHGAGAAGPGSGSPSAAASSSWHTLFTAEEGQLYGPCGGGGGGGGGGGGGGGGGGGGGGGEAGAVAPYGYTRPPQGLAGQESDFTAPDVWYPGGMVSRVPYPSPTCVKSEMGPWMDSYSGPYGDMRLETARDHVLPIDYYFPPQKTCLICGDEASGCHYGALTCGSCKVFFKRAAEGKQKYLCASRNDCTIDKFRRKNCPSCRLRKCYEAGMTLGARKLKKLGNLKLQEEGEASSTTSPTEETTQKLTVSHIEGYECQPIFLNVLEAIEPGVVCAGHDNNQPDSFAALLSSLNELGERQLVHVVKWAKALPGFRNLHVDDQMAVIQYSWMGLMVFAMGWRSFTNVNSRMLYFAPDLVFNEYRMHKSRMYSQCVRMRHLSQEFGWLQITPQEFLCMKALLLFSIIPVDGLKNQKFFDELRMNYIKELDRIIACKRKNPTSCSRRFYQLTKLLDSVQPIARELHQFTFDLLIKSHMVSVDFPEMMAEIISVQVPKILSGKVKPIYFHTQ

Consider `CCOC(=O)COc1ccc2c(c1)CC(NCC(O)c1cccc(Cl)c1)CC2` (stereo unspecified), for which the Potency in assay [1] is 44 µM (active); in [5] it was 21.9 µM (active); in assay [6] it was 27.5 µM (active); in assay [8], 27.5 µM (active). The result in [2], in assay [4], in assay [9] and in assay [11] was inactive. Also, the Potency result in assay [3], in assay [7] and in assay [10] was “inactive” throughout.

On to `Cc1onc(-c2ccccc2)c1C(=O)Cl`, for which the Potency result in assay [12], in [3], in [5], in assay [6], in assay [7] and in assay [8] was “inactive” each time. The Potency entry in assay [14], in [15] and in assay [16] was “inactive” each time. Further, the result in [4], in [13], in assay [9] and in assay [11] was inactive.

Turning to `C=CC(C)(O)CC/C=C(\C)CCC=C(C)C` (stereo unspecified), the Potency in assay [1] is 19.5 µM (active). Also, the call in [17], in assay [4] and in assay [13] was inactive. Also, the Potency result in assay [3], in assay [5], in [6], in [7], in assay [8] and in assay [14] was “inactive” in each case. For the same compound, the Potency result in [15] is “inactive”.

Take `O=c1[nH]cnc2c1ncn2[C@@H]1O[C@H](CO)[C@@H](O)[C@H]1O`: the Potency result in assay [1], in [3], in [5], in [6], in [7] and in assay [8] was “inactive” throughout. Moreover, the Potency result in assay [14] and in [15] was “inactive” in each case. Moreover, the outcome in [2], in [17], in [4], in [13] and in assay [11] was inactive.

Take `Cc1cn([C@@H]2O[C@H](CO)[C@@H](O)[C@@H]2F)c(=O)[nH]c1=O`: the Potency entry in assay [1], in [3], in assay [5], in [6], in assay [8] and in assay [14] was “inactive” each time. Moreover, the Potency result in assay [15] and in assay [16] was “inactive” in each case. Besides, the result in assay [2], in [4], in assay [13], in [9] and in assay [11] was inactive.

In the case of `CCN(O)CC`, the Potency entry in [1], in [7], in assay [15] and in assay [16] was “inactive” in each case. The result in assay [2] and in assay [4] was inactive. Moreover, the Potency in assay [3] is 26.7 µM (active); in assay [5], 30 µM (active); in assay [6], 21.2 µM (active); in assay [8], 11.9 µM (active).

As for `CCc1cc2cc(OC)c(OC)cc2c(Cc2ccccc2)n1`, the Potency result in assay [12], in [3], in assay [5], in assay [6], in assay [7] and in assay [15] was “inactive” in each case. The Potency result in assay [16], in [19] and in assay [10] was “inactive” in each case. The result in [2], in assay [4], in [13], in assay [9] and in assay [11] was inactive. Further, the Potency in assay [18] was 4.22 µM (active).

Take `CN(C)CCOc1ccccc1Cc1ccccc1`: the Potency entry in [12], in assay [3], in [5], in assay [6], in [7] and in [14] was “inactive” in each case. In addition, the Potency entry in assay [15] was “inactive”. In addition, the result in assay [2], in assay [4], in [13] and in [11] was inactive. In assay [16], the Potency is 26.6 µM (active).

For the compound `CCCCCCCCCCCCCCCCOP(=O)([O-])OCC[N+](C)(C)C`, the Potency result in assay [12], in [3], in assay [5], in assay [6], in [7] and in assay [8] was “inactive” throughout. For the same compound, the Potency entry in assay [14] and in assay [15] was “inactive” throughout. In addition, the call in [17], in [4], in [13], in assay [9] and in assay [11] was inactive.
